VP16 counter: counter-screen for ROR gamma inhibitors: Gal4-VP16 reporter | Drosophila S2 Gal4-VP16 UAS-luciferase, luminescence, 20 h | Potency, µM (doses to about 53.6 µM), without a hit: at the top dose activity, negative = inhibition, most hits filed as inhibitors | 310,000 compounds, 3.5% hits;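 note: Gal4-VP16 expression switched on by copper sulfate through the metallothionein promoter; % is set by controls: 0 for no effect and ±100 for the full control effect; nearly all actives have a fitted effect of over 50% in size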
RORg inh: ROR gamma (mouse) transcription inhibition; P51450; Drosophila S2 Gal4-RORgamma UAS-luciferase reporter, 20 h; Potency, µM (titrated, usually from 53.6 µM), for inactives: at the highest dose activity change, negative = inhibition, hits mostly inhibitors; 310,000 compounds, 5.4% hits; AID 2551; note: % is set by controls: 0 for no effect and ±100 for the full control effect; nearly all actives have a fitted effect of over 60% in size
Target sequence (P51450 whole entry, looked up, the tested form may be a part): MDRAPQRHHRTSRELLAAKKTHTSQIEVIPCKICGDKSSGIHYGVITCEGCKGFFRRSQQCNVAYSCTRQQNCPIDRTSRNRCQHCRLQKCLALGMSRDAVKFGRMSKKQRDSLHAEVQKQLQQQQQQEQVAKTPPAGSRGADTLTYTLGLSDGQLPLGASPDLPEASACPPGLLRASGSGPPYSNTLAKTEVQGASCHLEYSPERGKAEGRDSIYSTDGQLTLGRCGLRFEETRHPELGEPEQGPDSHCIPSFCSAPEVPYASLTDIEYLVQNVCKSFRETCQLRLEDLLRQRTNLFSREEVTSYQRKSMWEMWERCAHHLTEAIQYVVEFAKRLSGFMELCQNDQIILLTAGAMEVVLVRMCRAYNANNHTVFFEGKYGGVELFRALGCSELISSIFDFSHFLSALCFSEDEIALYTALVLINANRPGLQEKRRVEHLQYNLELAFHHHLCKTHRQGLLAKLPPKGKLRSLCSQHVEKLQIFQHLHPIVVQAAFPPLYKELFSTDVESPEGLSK
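Stable Schneider cell line, Gal4 DNA-binding domain fused to ROR gamma, UAS-luciferase. Cmpd 1 hr RT → CuSO4 700 uM final → 20 hr RT → luciferase reagent 10 min → luminescence.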
HepG2 tox: counter-screen for TGF-b inhibitors: cytotoxicity in HepG2 cells | HepG2 CAGA-GFP viability, ATP luminescence, 18 h | Potency, µM (titrated, usually from 46.1 µM), without a hit: top-dose activity change, negative = cytotoxicity, hits mostly cytotoxic | 410,000 compounds, 0.76% hits | AID 588856
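CellTiter-Glo luminescence gave cytotoxicity after 18 hours at 37 degrees C. The cells were HepG2 CAGA-GFP in 1% FBS DMEM, stimulated with 500 pg/mL TGF-beta after compound addition. %Activity was normalised to no-cell wells (complete cell-killing) and DMSO (no toxicity), and curves were fitted and classified.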
TGFb inhibitor: TGF-b pathway inhibition | HepG2 CAGA-GFP TGF-b/SMAD3 reporter, GFP fluorescence, 18 h; TGF-beta stimulated, 500 pg/mL final | Potency, µM (top dose mostly 46.1 µM), for inactives: at the top dose activity, negative = inhibition, most hits filed as inhibitors | 410,000 compounds, 1.2% hits | AID 588855; note: % is set by controls: 0 for no effect and ±100 for the full control effect; nearly all actives have a fitted effect of over 65% in size
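Smad-responsive CAGA-GFP expression was quantified in HEPG2 cells exposed to compounds and 500 pg/mL final TGF-beta for 18 h at 37 degrees C; unstimulated wells defined full inhibition.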
ATXN viability: reduces viability in counter-screen for ATXN expression inhibitors; S2 cells (HEK-293 line with an ATXN2-luciferase reporter) viability, CellTiter-Fluor protease fluorescence, 24 h; Potency, µM (series often up to 56.7 µM), hits mostly cytotoxic; 400,000 compounds, 0.49% hits; AID 651635; note: nearly all actives have a fitted effect of over 40% in size
ATXN2 expr inh: reduces ATXN2 reporter expression in HEK-293 cells; Potency, µM (top dose mostly 57 µM), for inactives: at the top dose activity change, negative = inhibition, hits mostly inhibitors; AID 1745845; HEK-293 ATXN2-luciferase reporter, luminescence, 24 h; 360,000 compounds, 0.72% hits; note: % is set by controls: 0 for no effect and ±100 for the full control effect; nearly all actives have a fitted effect of over 55% in size
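qHTS (up to 57 uM final) was run with 24 h compound exposure of reporter cells at 37 °C. Each well was multiplexed: SteadyGlo luminescence measured ATXN2-luciferase expression after a fluorogenic Gly-Phe-AFC viability readout (25 uM final).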
* hit, by the source's call; i = inactive; ? = inconclusive; . = no result given; [ ] = remark or other dose. Sampled rows, rich in hits. Any-hit rate of the full collection: about 6.3%. Calls come from the whole dose curve; as a rule, active = well fitted curve in the direction sought with a large enough effect; inconclusive = small, poorly fitted or top-dose-only effect, or another doubt; inactive = no such curve, though single readings can be large; an effect the other way counts as inactive or inconclusive. Potency is the fitted concentration of half-maximal effect.

SMILES	VP16 counter	RORg inh	HepG2 tox	TGFb inhibitor	ATXN viability	ATXN2 expr inh
COc1ccc(-c2nc3scc(CCNS(=O)(=O)c4c(C)noc4C)n3n2)cc1OC	.	.	-22.6%	?	.	.
Cc1ccc(C(=O)N(Cc2nc3ccccc3c(=O)[nH]2)C2CCCC2)cc1	7.08µM*	-25.0%	-13.6%	-9.2%	i	-30.0%
CC(C)(CNC(=O)c1cnn(-c2ncc3c(n2)-c2ccccc2CC3)c1C1CC1)N1CCOCC1	.	.	.	.	i	.
O=S(=O)(NCc1ccccn1)c1cc(Cl)ccc1Cl	10µM*	8.91µM*	9.3%	30.9%	i	1.5%
COC(=O)c1cc(Sc2cccc(Cl)c2Cl)ccn1	11.2µM*	?	2.9%	-4.6%	i	.
C=CCn1c(C)cc(C(=O)CSc2nc3ccccc3c(=O)[nH]2)c1C	?	-15.8%	5.5%	-24.1%	i	14.9%
Cc1cc(C(=O)CCl)c(C)n1Cc1ccco1	17.8µM*	7.94µM*	-25.6%	?	25.1µM*	?
Cc1cccc(Oc2coc3cc(O)ccc3c2=O)c1	9.6%	8.4%	2.3%	1.9%	i	39.9%
C(=C1c2ccccc2Oc2ccccc21)c1ccccc1	.	.	0.0%	-0.1%	.	.
CC(=O)Nc1ccc(OC[C@@H](O)CNC(C)C)cc1	0.5%	4.5%	.	.	?	.
Cc1ccc(NC(=S)NC(=O)c2ccc(-c3ccc(Cl)cc3)o2)c(O)c1	-1.8%	8.2%	-87.3%	0.0%	i	-2.8%
O=C(NN=Cc1ccc2c(c1)OCO2)c1ccc([N+](=O)[O-])cc1	.	.	7.7%	-9.3%	i	16.7%
COCCCNC(=O)c1ccc2c(=O)n(C3CCCC3)c(=S)[nH]c2c1	?	14.1µM*	-22.9%	-5.0%	i	-6.9%
CCOC(=O)c1cc2c(ccn2C)n1CC(=O)N1CCC(Cc2ccccc2)CC1	-0.4%	-0.3%	-33.5%	11.2µM*	?	0.0%
CCCCN1C(=O)C(CC(=O)NCCN2CCOCC2)CC(C(=O)N(C(C)C)C(C)C)=C1C (centres undefined)	.	.	-12.0%	-12.7%	i	-7.0%
COc1ccc(C(=O)NCC(=O)c2ccccc2)cc1	-27.1%	10µM*	-1.0%	-6.0%	i	.
C=CCn1c(-c2csc3ccccc23)n[nH]c1=S	6.31µM*	3.55µM*	15.3%	-7.5%	i	-6.5%
COC(=O)c1c(NC(=O)c2nc(SCc3ccc(F)cc3)ncc2Cl)sc2c1CCCC2	.	.	5.1%	44.0%	i	7.1%
COc1ccc(N=c2nc(-c3ccccc3)n(-c3ccc(C)cc3)s2)cc1	.	.	-101.9%	3.98µM*	.	.
O=C1OC(Nc2nc(-c3ccc(F)cc3)cs2)c2ccccc21 (centres undefined)	-8.6%	-13.6%	-39.6%	11.2µM*	?	-37.6%
COc1ccc2c(c1)c(CC(=O)OC/C=C(\C)CC/C=C(\C)CCC=C(C)C)c(C)n2C(=O)c1ccc(Cl)cc1	.	.	.	.	i	?
Cc1ccc(-c2nc(CS(=O)CC(=O)NCc3ccc(Cl)cc3)c(C)o2)cc1 (centres undefined)	0.3%	12.6µM*	-67.7%	?	i	-11.2%
NC(COCc1ccccc1)c1csc(NC(=O)Nc2cccc(C(F)(F)F)c2)n1 (centres undefined)	.	.	-106.5%	14.1µM*	.	?
CCOc1ccccc1Nc1nc(-c2sc(NC(=O)c3cccc(Cl)c3)nc2C)cs1	-28.4%	11.2µM*	-11.6%	-16.4%	i	25.3%
Cc1cc(C(=O)CSc2nncs2)c(C)n1Cc1ccco1	?	-31.4%	20.1%	0.0%	i	-29.5%
SMILES	VP16 counter	RORg inh	HepG2 tox	TGFb inhibitor	ATXN viability	ATXN2 expr inh
COCC(=O)Nc1cc(C(=O)N2CC3CCCC2C3)c2c(c1)nc(-c1ccncc1)n2C (centres undefined)	.	.	.	.	i	.
CCCCn1nnnc1C(c1cc2ccccc2o1)N1CCN(CC(=O)N2CCCC2)CC1 (centres undefined)	.	.	.	.	i	6.6%
O=C(CN1CCOCC1)NNc1nc(-c2ccccc2)c2cc(Br)ccc2n1	-11.7%[10 µM]	8.91µM*	-9.9%	-4.0%	i	-38.9%
CC(C)(C)c1ccc(NC(=S)NCCc2ccccn2)cc1	?	0.501µM*	-0.1%	-18.5%	i	-2.8%
COc1cccc(-c2nn(C)c3sc(C(=O)NCCCN(C)Cc4ccccc4)cc23)c1	-1.9%	-26.6%	-21.6%	-10.6%	?	28.2µM*
Cc1ccccc1Nc1cc(C(=O)NCCCN2CCN(c3cccc(Cl)c3)CC2)c2ccccc2n1	.	.	-59.1%	22.4µM*	?	?
COc1ccc(NS(=O)(=O)c2cccc(C(=O)N/N=C/c3cn(-c4ccccc4)nc3-c3ccc(OC)cc3)c2)cc1	-14.2%	-16.2%	14.6%	9.6%	i	34.6%
COc1ccc(NC(=O)C(=O)NCCC2CCCCN2S(=O)(=O)c2ccc(F)cc2)cc1 (centres undefined)	.	.	4.1%	-17.0%	i	2.51µM*
O=S1(=O)CCO[C@H]2CCCC[C@@H]2N1Cc1ccccc1	.	.	-24.4%	-8.9%	.	.
COC(=O)NC(c1cccs1)C(C(C)=O)C(=O)OC (centres undefined)	-6.2%[10 µM]	0.6%[10 µM]	.	.	.	.
CC(C)(C)OC(=O)CNC(=O)c1[nH]cnc1C(=O)NC(c1ccccc1)c1ccccc1	?	6.31µM*	-27.8%	?	i	-12.9%
O=C1CC(CC(=O)N2CC3CCCC2C3)(c2cccc(F)c2)C(=O)N1Cc1cccnc1 (centres undefined)	.	.	.	.	i	.
CCCN1CCN(C(=O)c2cc(COc3ccc4ncccc4c3)on2)CC1	20µM*	12.6µM*	-9.8%	-27.3%	i	-35.9%
Cc1ccccc1NC1=CC(=O)CC(C)(C)C1	4.7%	-17.7%	-1.4%	1.0%	i	0.8%
Cc1cc(-c2ccccc2)nc(N/N=C/c2ccccc2F)n1	17.8µM*	?	-31.9%	?	i	3.6%
COc1cccc(NC(=S)NC(C)c2ccc(OC)c(OC)c2)c1 (centres undefined)	?	7.94µM*	17.8%	-2.1%	i	-17.3%
CCN(C(=O)CN1C(=O)S/C(=C\c2ccccc2OC)C1=O)C1CCS(=O)(=O)C1 (centres undefined)	-5.1%	-20.0%	-5.2%	-6.2%	i	9.7%
CC(=O)Nc1ccccc1-c1nc(CNC(=O)c2ccc(-c3ccccc3F)cc2)c(C)o1	.	.	.	.	i	.
Cc1cccc(CCNC(=O)CCc2c(C)nc3c4c(C)cc(C)nc4nn3c2C)c1	.	.	-9.0%	.	.	.
COc1c(C2=CC(=O)N(C)C2=O)c2c(n1C)C(=O)c1ccccc1C2=O	10µM*	?	.	.	.	.
CCN1CCC(N(Cc2ccc(F)cc2)C(=O)Nc2cc(Cl)ccc2C(=O)OC)CC1	.	.	5.7%	0.9%	i	-5.5%
COc1ccc(CCNC(=O)C(=O)NCC(c2cccnc2)N2CCN(c3ccccc3)CC2)cc1 (centres undefined)	.	.	-2.8%	-20.8%	?	?
COC(=O)c1cn(NC(=O)c2cnccn2)c(=O)c2ccccc12	?	12.6µM*	1.0%	-7.7%	i	-5.5%
C/C(=N\Nc1nccnc1Cl)c1ccc(F)cc1	2.82µM*	5.62µM*	-27.6%	-0.6%	?	59.9%
O=C(NCCc1nc2ccccc2n1Cc1ccc(F)cc1)c1ccco1	.	.	-15.8%	-4.0%	i	2.0%
